Drawing on PubChem BioAssay (NCI), this text covers growth for 8 compounds.

Common to all, as to assay: NCI-60 one-dose screen, 48 h (100 = growth as untreated, 0 = no growth, -100 = all killed)
In one assay the test system is SK-MEL-2 melanoma. To be noted: 10 µM.
The subject of a further assay is EKVX NSCLC. To be noted: 10 µM unless noted.
The next assay has as its system SN12C renal. To be noted: 10 µM unless noted.
In the next assay the test system is UO-31 renal. To be noted: 10 µM unless noted.
In a further assay the test system is TK-10 renal. To be noted: 10 µM unless noted.
In another assay the test system is ACHN renal. To be noted: 10 µM unless noted.
For a further assay, the system named is A498 renal. To be noted: 10 µM unless noted.
For the next assay, the system named is CCRF-CEM leukemia. To be noted: 10 µM unless noted.
A further assay deals with MOLT-4 leukemia. To be noted: 10 µM unless noted.
Another assay concerns SR leukemia. To be noted: 10 µM unless noted.
In a further assay the test system is RPMI-8226 leukemia. To be noted: 10 µM unless noted.
A further assay deals with OVCAR-8 ovarian. To be noted: 10 µM unless noted.
For a further assay, the system named is OVCAR-5 ovarian. To be noted: 10 µM unless noted.
A further assay deals with OVCAR-4 ovarian. To be noted: 10 µM unless noted.
The test system of a further assay is SK-OV-3 ovarian. To be noted: 10 µM unless noted.
The test system of a further assay is IGROV1 ovarian. To be noted: 10 µM unless noted.
The next assay has as its system OVCAR-3 ovarian. To be noted: 10 µM unless noted.
A further assay relates to HS 578T breast. To be noted: 10 µM.
Another assay deals with NCI/ADR-RES ovarian. To be noted: 10 µM unless noted.

SMILES strings stand for the structures. About 83,000 compounds went through this panel and 20% of them were active in at least one assay; those are over-represented in the sample as a whole.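 48-hour exposure, single concentration, 96-well plates; percent growth endpoint where 0 means no net growth. Active: below 10.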 Unmarked numbers belong to inactive results. Activity calls are given as the source filed them.

Consider `CCCCCCCCCCCC[n+]1ccccc1`, for which the growth with SK-MEL-2 melanoma was -30.4% (active); in the assay with EKVX NSCLC, 5.6% (active); with SN12C renal, 3.89% (active); in the assay on UO-31 renal, 35%; in the assay on TK-10 renal, -54.1% (active); in the assay with ACHN renal, 36.2%. For the same compound, the growth with A498 renal was 19%; with CCRF-CEM leukemia it was 1.54% (active); in the assay on MOLT-4 leukemia, -19.1% (active); in the assay on SR leukemia it was -20.7% (active); with RPMI-8226 leukemia, -39.2% (active); in the assay on OVCAR-8 ovarian it was 0.812% (active). Besides, the growth is 14.6% with OVCAR-5 ovarian; 14.9% in the assay with OVCAR-4 ovarian; -1.15% (active) with SK-OV-3 ovarian; -37.5% (active) in the assay on IGROV1 ovarian; -32.9% (active) in the assay on OVCAR-3 ovarian; 6.1% (active) in the assay on HS 578T breast. The growth with NCI/ADR-RES ovarian is 75.4%.

For the compound `O=c1[nH]c(N2CCOCC2)nc2scc(-c3ccccc3)c12`, the growth in the assay with SK-MEL-2 melanoma was 81.8%; with EKVX NSCLC, 53.3%; in the assay with SN12C renal, 107%; in the assay with UO-31 renal it was 83.1%; in the assay with TK-10 renal it was 86.6%; with ACHN renal, 99.3%. For the same compound, the growth with A498 renal was 104%; in the assay with CCRF-CEM leukemia, 101%; in the assay with MOLT-4 leukemia, 90.5%; in the assay on SR leukemia it was 102%; with RPMI-8226 leukemia, 97.7%; in the assay on OVCAR-8 ovarian, 96.2%. Moreover, the growth in the assay with OVCAR-5 ovarian is 104%; with OVCAR-4 ovarian it was 101%; with SK-OV-3 ovarian, 88%; in the assay with IGROV1 ovarian, 101%; in the assay with OVCAR-3 ovarian it was 110%; in the assay with HS 578T breast it was 102%. The growth in the assay on NCI/ADR-RES ovarian is 98.1%.

On to `CCN1CCN(c2cc(C)nc(N(CCCNc3ccnc4cc(Cl)ccc34)Cc3cccs3)n2)CC1`, for which the growth in the assay on SK-MEL-2 melanoma was -37.8% (active); with EKVX NSCLC, 42.3%; in the assay with SN12C renal it was 39%; in the assay with UO-31 renal it was -76.1% (active); in the assay on TK-10 renal, -41% (active); in the assay with ACHN renal, 7.79% (active). The growth is -13.7% (active) in the assay with A498 renal; 1.95% (active) in the assay on CCRF-CEM leukemia; 5.24% (active) in the assay with MOLT-4 leukemia; -34% (active) in the assay on SR leukemia; -33.6% (active) in the assay with RPMI-8226 leukemia; 15.7% in the assay on OVCAR-8 ovarian. For the same compound, the growth in the assay with OVCAR-5 ovarian was 69.8%; in the assay with OVCAR-4 ovarian, 30.4%; in the assay on SK-OV-3 ovarian it was 65.5%; with IGROV1 ovarian, 10.3%; in the assay with OVCAR-3 ovarian it was -2.11% (active); in the assay on HS 578T breast it was -22.4% (active). The growth in the assay on NCI/ADR-RES ovarian was 28.5%.

On to `c1ccc2c(c1)CCN(NCCN1CCCC1)C2`, for which the growth was 91.5% in the assay with SK-MEL-2 melanoma; 86.4% in the assay on EKVX NSCLC; 94.8% in the assay with SN12C renal; 75% in the assay with UO-31 renal; 96.6% with TK-10 renal; 89% in the assay with ACHN renal. Besides, the growth with A498 renal was 87.7%; with CCRF-CEM leukemia, 79.3%; in the assay with MOLT-4 leukemia it was 99.4%; with SR leukemia, 103%; in the assay with OVCAR-8 ovarian, 101%; with OVCAR-5 ovarian, 94.7%. Also, the growth is 106% in the assay on OVCAR-4 ovarian; 84.6% in the assay on SK-OV-3 ovarian; 96.3% in the assay on IGROV1 ovarian; 99.9% in the assay with OVCAR-3 ovarian; 85.6% in the assay on HS 578T breast; 96.1% in the assay with NCI/ADR-RES ovarian.

With `CN(N)c1nc2sc3c(c2c(=O)[nH]1)CCCC3`, the growth was 103% in the assay on SK-MEL-2 melanoma; 86.6% with EKVX NSCLC; 104% in the assay with SN12C renal; 72.9% in the assay with UO-31 renal; 111% in the assay on TK-10 renal; 107% in the assay with ACHN renal. Also, the growth is 101% in the assay with A498 renal; 98.9% with CCRF-CEM leukemia; 97.5% in the assay on MOLT-4 leukemia; 104% in the assay on SR leukemia; 103% in the assay with RPMI-8226 leukemia; 102% in the assay on OVCAR-8 ovarian. For the same compound, the growth in the assay on OVCAR-5 ovarian is 131%; in the assay with OVCAR-4 ovarian, 103%; with SK-OV-3 ovarian, 82.7%; in the assay with IGROV1 ovarian, 90.1%; with OVCAR-3 ovarian, 99.7%; with HS 578T breast, 94.6%. Also, the growth in the assay with NCI/ADR-RES ovarian was 104%.

As to `CSC1=C(N)C(=O)c2[nH]cc(CO)c2C1=N`, the growth with SK-MEL-2 melanoma is -52.3% (active); in the assay on EKVX NSCLC it was -56.6% (active); in the assay on SN12C renal it was -49% (active); in the assay with UO-31 renal it was -96% (active); in the assay on TK-10 renal, -83.7% (active); in the assay on ACHN renal it was 1.86% (active). Further, the growth with A498 renal is -89.6% (active); in the assay with CCRF-CEM leukemia, 3.16% (active); in the assay on MOLT-4 leukemia, -24.3% (active); in the assay on SR leukemia, 6.06% (active); in the assay on RPMI-8226 leukemia, -32.9% (active); in the assay with OVCAR-8 ovarian, -62% (active). In addition, the growth in the assay on OVCAR-5 ovarian was -76% (active); in the assay on OVCAR-4 ovarian, -95.7% (active); in the assay on SK-OV-3 ovarian, -94.4% (active); in the assay on IGROV1 ovarian it was -62.5% (active); in the assay on OVCAR-3 ovarian, -74.8% (active); in the assay with HS 578T breast it was 5% (active). Moreover, the growth in the assay with NCI/ADR-RES ovarian is -23% (active).

As for `Nc1c2c(c(O)c3c1=C(CO)C=N3)=NCCS2`, the growth was -54.6% (active) in the assay with SK-MEL-2 melanoma; -63.8% (active) in the assay on EKVX NSCLC; -63.4% (active) in the assay on SN12C renal; -86.3% (active) with UO-31 renal; -79.4% (active) with TK-10 renal; 0.734% (active) in the assay with ACHN renal. In addition, the growth in the assay with A498 renal is -88.2% (active); in the assay on CCRF-CEM leukemia it was 6.13% (active); with MOLT-4 leukemia it was -24.7% (active); with SR leukemia, 3% (active); in the assay with RPMI-8226 leukemia it was -30.8% (active); with OVCAR-8 ovarian it was -46.4% (active). The growth in the assay on OVCAR-5 ovarian was -70.5% (active); in the assay with OVCAR-4 ovarian it was -95.3% (active); with SK-OV-3 ovarian, -90.9% (active); in the assay with IGROV1 ovarian, -64.3% (active); in the assay with OVCAR-3 ovarian, -62.3% (active); with HS 578T breast it was 5.57% (active). The growth in the assay with NCI/ADR-RES ovarian was -24.8% (active).

In the case of `Cc1cc2c(-c3nc4ccccn4c3NC34CC5CC(CC(C5)C3)C4)c(O)c(O)cc2c(O)c1-c1c(C)cc2c(-c3nc4ccccn4c3NC34CC5CC(CC(C5)C3)C4)c(O)c(O)cc2c1O`, the growth is -2.48% (active) in the assay on SK-MEL-2 melanoma; 5.97% (active) in the assay with EKVX NSCLC; 15.9% in the assay with SN12C renal; -2.25% (active) with UO-31 renal; 7.59% (active) with TK-10 renal; 7.04% (active) in the assay on ACHN renal. Besides, the growth in the assay with A498 renal is 10.8%; in the assay with CCRF-CEM leukemia it was 16.4%; in the assay with MOLT-4 leukemia, 8.13% (active); in the assay with SR leukemia it was 13.1%; with RPMI-8226 leukemia, 24.4%; with OVCAR-8 ovarian, 12.3%. Further, the growth in the assay on OVCAR-5 ovarian is 29.3%; in the assay on OVCAR-4 ovarian, 21.4%; with SK-OV-3 ovarian, -11.1% (active); in the assay on IGROV1 ovarian, 21.3%; in the assay on OVCAR-3 ovarian it was 27.6%; in the assay on HS 578T breast, 21.8%. For the same compound, in the assay on NCI/ADR-RES ovarian, the growth is 9.01% (active).
